# The campaign covered roughly 4,800 compounds. About 410 (8.5%) showed an effect of 50% or more. This excerpt belongs to a sample that is enriched for strong results.
# System: Plasmodium falciparum
# Assay: Confirmatory screen in NF54 pLDH assay, in single point, at 2uM, 72h
# Format: functional, Erythrocyte
# Details: timepoint 72 hour
row,SMILES,% Inhibition
1,CCN1CCC(N2CCC(C(=O)NCCc3ccc(OC(F)(F)F)cc3)CC2)CC1,53%
2,Cc1cnccc1NCCNCc1cccc(OCCCCN2CCOCC2)c1,95%
3,CCNc1cc(C)nc(NCCNC(=O)Nc2cc(F)cc(F)c2)n1,92%
4,NC(=O)[C@]1(O)CCN(c2ccnc3ccc(Oc4ccccc4)cc23)C1,33%
5,Cc1cc(O)c(Cl)cc1-c1ccc2nccc(N)c2c1,100%
6,NCCCCc1c(-c2cccnc2)[nH]c2c(Cl)cc(Cl)cc12,75%
7,CN(C)CCN1CCC(NC2CCC(O)(c3cccc(Cl)c3)CC2)CC1 (stereo unspecified),33%
8,O=C(NCc1ccc(OC(F)(F)F)cc1)N(CCN1CCCC1)[C@H]1CCCNC1,33%
9,CN(C)C1(CNc2nc(C(F)(F)F)nc3cc(F)ccc23)CCCCCC1,57%
10,CC(C)c1ccc(CN2CCC[C@@](O)(CNCCN3CCNCC3)C2=O)cc1,29%
11,CC(C)(C)n1ncc2c(NCc3ccc4cccnc4c3O)ncnc21,37%
12,Cc1cc(N2CCC(NCCCN3CCCc4ccccc43)CC2)nc(N)n1,88%
13,CCCC(=O)NC1COCC1Cc1ccncc1 (stereo unspecified),86%
14,Cc1ccc(-c2cccc3c(C(=O)NCCCN4CCC(N5CCCCC5)CC4)cc(C)nc23)cc1,103%
15,Nc1ccc(-c2cc(OC(F)(F)F)ccc2O)cn1,14%
16,CN(C[C@H](O)COc1ccccc1CN1CCC(c2ccncc2)CC1)C1CCCCC1,84%
17,CCc1cc(Nc2ccc(N3CCOCC3)nc2)nc(-c2ccncc2)n1,42%
18,CN(C)CCN1CCC(CNCc2ccc3ncccc3c2)CC1,29%
19,COCCN1CCC[C@H](CNCc2cnn(-c3ccc4ccccc4c3)c2)C1,13%

row,SMILES,% Inhibition
1,c1ccc2c(CNCCC3CCN(c4ccncc4)CC3)csc2c1,95%
2,Clc1ccc2[nH]c3c(c2c1)CCCC3NC1CCN(C2CCOC2)CC1 (stereo unspecified),96%
3,Clc1cccc(N2CC[C@H](CNC3CCN(Cc4ccco4)CC3)C2)c1,97%
4,c1ccc(-c2nc3c(c(NCCNc4ncccn4)n2)CCC3)nc1,23%
5,Cc1c(CN2CCC(O)(Cn3ccnc3)CC2)[nH]c2c(Cl)cccc12,99%
6,CN([C@@H](c1ccccc1)c1ccccc1Br)S(=O)(=O)c1c[nH]c2ncccc12,67%
7,CCN1C[C@H](Nc2nc(C)nc3sccc23)[C@@H](OC)C1,101%
8,O=C(NCCN1CCCCC1)c1cccc(-c2cnc3ccc(F)cn23)c1,21%
9,CCCN1CCC(N2CC(c3cccnc3)C(c3nc(C4CCCC4)no3)C2)CC1 (stereo unspecified),10%
10,COc1ccc2c(C)cc(NCCCN3CCC[C@H](C(N)=O)C3)nc2c1,100%
11,CN(Cc1cn(CC(N)=O)c2ccccc12)CC1CCN(CCc2ccc(F)cc2)CC1,41%
12,CCOc1cc2nccc(N3C[C@H]4CN(C)C[C@H]4C3)c2cc1OCC,96%
13,Cc1cnccc1N1CCCN(Cc2ccccc2OCCN2CCN(C)CC2)CC1,102%
14,COc1ccc2c(O)c(Br)c(C)nc2c1,72%
15,CN1CCC(N(C)C[C@H](Nc2ncnc3ccccc23)c2ccccc2)CC1,102%
16,Cc1noc(-c2ccnc(NC[C@@H](c3ccccn3)N3CCOCC3)c2)n1,100%
17,CCOc1ccc2nc(CN(CC)CC3CCN(C4CCN(C)CC4)CC3)ccc2c1,99%
18,Cc1cc(O)c(Cl)cc1-c1cccc2c(N)ccnc12,94%
19,Nc1cc(N2CCC(c3nc4cc(F)ccc4[nH]3)CC2)nc(N2CCOCC2)n1,42%

row,SMILES,% Inhibition
1,Cc1ocnc1CNC[C@H](O)c1ccc(Cl)c(Cl)c1,97%
2,COc1ccnc(NCCCc2nc(-c3ccncc3)cs2)n1,64%
3,Cc1cccc(N2CCC(NCc3cc(C)cc(CN4CCN(C)CC4)c3C)CC2)c1,84%
4,c1cc(CNC2CCN(C[C@H]3CCOC3)CC2)c2cc[nH]c2c1,-13%
5,CCN1CCN(c2ccccc2CNCCC2CCN(C)CC2)CC1,2%
6,CNc1nc(N[C@H]2CCCN(Cc3ccc(Cl)cc3)C2)nc2c1CCC2,100%
7,Cc1cnccc1NCCNCc1ccc(OC(C)C)c(Cl)c1,84%
8,Cc1cc(N2CCC(Nc3ccnc4ccncc34)CC2)nc(C)n1,7%
9,COc1ccc(-c2cncc(C(=O)NCC3CCN(CCN(C)C)CC3)c2)cc1,96%
10,c1ccc(CCC23CN(Cc4ccccn4)CC2CN(Cc2ccns2)C3)cc1 (stereo unspecified),88%
11,Cc1cc(F)ccc1N1CCC(NCCCNc2cccnc2)CC1,-2%
12,Cc1ccc2nccc(N3CCC(N4CCC(O)CC4)CC3)c2c1,12%
13,CCc1cc(NCCc2nc3cc(F)ccc3[nH]2)nc(-c2ccccn2)n1,9%
14,COc1ccc2nc(C)cc(NCc3cccc(NC(=O)c4ccco4)c3)c2c1,105%
15,O[C@@H](CNCc1cc2cc(Cl)c(Cl)cc2[nH]1)c1ccc(F)cc1,80%
16,CCOc1cc(C(=O)NC2CCN(CC3CCCC3)CC2)cc(-c2ccccc2)c1OC,99%
17,Cc1ccc(-c2cc(C(=O)NC3CCN(C4CCN(C)CC4)CC3)n[nH]2)cc1C,102%
18,Fc1cccc(Cl)c1CN1CCC(NC[C@H]2CCCOC2)CC1,21%

# From ChEMBL document CHEMBL5308541, “MAIP: An Open-Source Tool to Enrich High-Throughput Screening Output and Identify Novel, Druglike Molecules with Antimalarial Activity” (ACS Med Chem Lett, 2023)
